Activity calls are given as the source filed them. How the calls were made is not given here.
What follows are compounds tested against Muscarinic acetylcholine receptor M2 (Homo sapiens) (UniProt P08172) (assay: ACh potency shift at human M2 – cell-based, Gqi5 chimera, calcium, selectivity assay for M4 PAM project (AID 1930)). Conditions: hM2/Gqi5 cells, ACh calcium response fold-shift; series mostly up to 10 µM.
Chain of Muscarinic acetylcholine receptor M2 (Homo sapiens) (P08172 whole entry, looked up): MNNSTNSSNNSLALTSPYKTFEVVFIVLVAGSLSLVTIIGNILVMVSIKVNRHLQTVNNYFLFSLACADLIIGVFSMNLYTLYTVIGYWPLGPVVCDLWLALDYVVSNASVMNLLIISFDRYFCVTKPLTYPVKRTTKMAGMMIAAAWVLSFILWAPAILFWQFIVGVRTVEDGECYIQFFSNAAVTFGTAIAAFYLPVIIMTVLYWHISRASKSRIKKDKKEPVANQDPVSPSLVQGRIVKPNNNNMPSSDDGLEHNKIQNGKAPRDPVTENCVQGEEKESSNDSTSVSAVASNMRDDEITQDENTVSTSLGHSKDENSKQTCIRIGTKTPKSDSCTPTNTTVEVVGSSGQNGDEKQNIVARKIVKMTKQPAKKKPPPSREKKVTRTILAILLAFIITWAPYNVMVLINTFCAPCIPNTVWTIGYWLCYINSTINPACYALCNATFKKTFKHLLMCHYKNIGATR

outcome, inactive:
COc1ccc(CNC(=O)c2sc3nc(OCc4ccncc4)cc(C)c3c2N)cc1
Cc1cc(OCc2ccncc2)nc2sc(C(=O)NCc3cc(F)ccc3F)c(N)c12
Cc1cc(OCCN2CCOCC2)nc2sc(C(=O)NC(C)(C)C)c(N)c12
Cc1cc(OCc2ccncc2)nc2sc(C(=O)NCc3cccc(F)c3F)c(N)c12

From PubChem BioAssay AID1930 (Vanderbilt High Throughput Screening Facility, 2009)
